Laboratory results from PubChem BioAssay AID1053197 (The Scripps Research Institute Molecular Screening Center, 2014).
About 2,600 (0.7%) of roughly 370,000 compounds were called active.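 How the source made its calls: active means inhibition above a cutoff: mean of compounds within the control limits plus 3 SD of those (cut at about 17% in these data); inactive means the rest.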 The full list was thinned out, with actives kept by preference.

molecular target: Sialate O-acetylesterase (Homo sapiens) (UniProt Q9HAT2); assay: human SIAE inhibitors, primary screen, biochemical, fluorescence polarization, FP-Rh probe, 1536-well HTS (AID 1053197); details: SIAE FP-Rh probe binding, at 9.66 µM, active compounds read high;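 further: 0% = plate median of compound wells and 100% = probe without SIAE protein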
Sequence (Q9HAT2 whole entry, looked up): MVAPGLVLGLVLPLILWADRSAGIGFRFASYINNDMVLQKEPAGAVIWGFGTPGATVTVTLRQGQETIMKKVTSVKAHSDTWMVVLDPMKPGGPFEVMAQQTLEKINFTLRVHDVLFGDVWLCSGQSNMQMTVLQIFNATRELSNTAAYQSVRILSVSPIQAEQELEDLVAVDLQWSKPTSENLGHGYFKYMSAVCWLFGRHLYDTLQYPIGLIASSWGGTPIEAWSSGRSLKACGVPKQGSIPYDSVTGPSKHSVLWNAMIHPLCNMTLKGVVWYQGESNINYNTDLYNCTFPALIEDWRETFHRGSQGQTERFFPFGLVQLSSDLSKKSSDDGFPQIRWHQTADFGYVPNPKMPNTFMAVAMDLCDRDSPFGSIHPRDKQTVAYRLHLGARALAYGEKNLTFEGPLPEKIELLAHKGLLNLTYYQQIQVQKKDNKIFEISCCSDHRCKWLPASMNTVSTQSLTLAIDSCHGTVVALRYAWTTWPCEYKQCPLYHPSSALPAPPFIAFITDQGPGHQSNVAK

| SMILES | inhibition |
| --- | --- |
| Cc1cccc(C2c3c(n(C)c(=O)n(C)c3=O)N=C3c4ccccc4C(=O)C32)c1 (stereo not drawn) | 17.7% (active) |
| COC(=O)c1cccc(Cn2ccc3ccc(-c4ccc5ccn(C(=O)C6CCCCC6)c5c4)cc32)c1 | -4.45% (inactive) |
| CC(=O)Nc1ccc(NC(=O)C(NS(=O)(=O)c2ccc3c(c2)OCCO3)C(C)C)cc1 (stereo not drawn) | -4.61% (inactive) |
| Cc1ccc(Cn2cc(COC(=O)N(C)Cc3ccccc3)nn2)cc1 | 2.24% (inactive) |
| CC(CCN1CCC(C(O)(c2ccccc2)c2ccccc2)CC1)Oc1ccc(C(F)(F)F)cc1 (stereo not drawn) | 8.83% (inactive) |
| COc1ccc(C#CCNCc2ccc(OC)cc2OC)cc1 | 3.3% (inactive) |
| O=C1CCC2(CCC(c3ccc(Cl)cc3)CC2)N1CCO (stereo not drawn) | 6.92% (inactive) |
| CC(=O)Nc1ccc(Nc2cc(C)nc(Nc3ccc(NC(C)=O)cc3)n2)cc1 | 19.1% (active) |
| Cc1cc(=O)[nH]c(SCC(=O)Nc2ccc(F)cc2F)n1 | -0.82% (inactive) |
| S=C(Nc1ccc(Br)cc1)NC1CCN(Cc2ccccc2)CC1 | 17.1% (active) |
| Cc1ccccc1OCC(=O)NCC(=O)OCC(=O)c1ccc2ccccc2c1 | -1.57% (inactive) |
| O=C(NCCC1=CCCCC1)C1CCN(S(=O)(=O)c2ccc(Cl)s2)CC1 | -2.35% (inactive) |
| O=C(NCCCc1ccccc1)[C@H](Cc1ccccc1)NC1(C(=O)NCCc2c[nH]c3ccccc23)CCC1 | 4.77% (inactive) |
| CCOC(=O)C1=C(O)/C(=C/c2ccc(OCC(=O)Nc3ccc(C)cc3)cc2)N=C1C | -21.7% (inactive) |
| Cc1ccc2c(c1)C1CN(C)CCC1N2C(=O)c1ccccc1NS(=O)(=O)c1ccc(F)cc1C (stereo not drawn) | -4.94% (inactive) |
| CC(C)N1CCCCC(NC(=O)c2ccc3ccccc3c2)C1=O (stereo not drawn) | -1.26% (inactive) |
| O=C(O)Cc1sc(-c2ccccc2)nc1-c1cccs1 | 23.1% (active) |
| CCCCOCCCNC(=O)C[C@H]1C[C@@]2(C(=O)OC)C(=C[C@H](C(C)(C)C)O[C@@H]2C)N(CCc2ccc(OC)c(OC)c2)C1=O | -1.28% (inactive) |
| O=C(NCc1cccs1)C1CCCN(S(=O)(=O)c2ccc([N+](=O)[O-])cc2)C1 (stereo not drawn) | 3.31% (inactive) |
| CNC(=S)NNC(=O)c1oc2nc(-c3ccccc3)cc(-c3ccco3)c2c1N | 17.2% (active) |
| C=CCN1C(=O)[C@H](CC(=O)N2CCN(C(=O)OCC)CC2)[C@@]2(C(=O)OCC)CCCC=C12 | 10.1% (inactive) |
| COc1cccc(N2CCN(CC(=O)N(C)Cc3ccc(F)cc3)CC2)c1 | 1.64% (inactive) |

| SMILES | inhibition |
| --- | --- |
| COc1ccc(-c2ccc3nnc(SCC(=O)Nc4ccc(NC(C)=O)cc4)n3n2)cc1 | -23.3% (inactive) |
| CCCCNC(=O)C[C@H]1C[C@@]2(C(=O)OC)C(=C[C@H](COCc3ccccc3)O[C@@H]2C)N(Cc2ccc(Cl)cc2Cl)C1=O | 11.1% (inactive) |
| COc1cccc(C(=O)Nc2cc3c(cc2Br)OCCCO3)c1 | 5.12% (inactive) |
| O=C(NCc1cccs1)c1ccc2c(c1)ncn2C1CCCC1 | 6.82% (inactive) |
| COC(=O)C12C=C3CC(c4ccccc4)=C3C(=O)N1Cc1[nH]c3ccccc3c1C2 (stereo not drawn) | 5.02% (inactive) |
| c1ccc2[nH]c(-c3nc4ccccc4[nH]3)nc2c1 | 47.9% (active) |
| CC(c1c[nH]c2ccccc12)c1c(-c2ccccc2)n(C)c2ccccc12 (stereo not drawn) | 10.3% (inactive) |
| CC(NCc1cccs1)C(=O)Nc1cc(Cl)cc(Cl)c1 (stereo not drawn) | 8.74% (inactive) |
| O=C(CNS(=O)(=O)c1ccccc1F)N1CCN(c2ccccn2)CC1 | 2.08% (inactive) |
| CCn1c2ccccc2c2cc(NC(=O)CSc3nnc(-c4ccccc4)n3-c3ccc(C)cc3)ccc21 | 4.72% (inactive) |
| Cc1ccc(NC(=O)Nc2cc(C)nn2-c2ccccc2)cc1 | 0.39% (inactive) |
| CCC(Oc1ccccc1)C(=O)OCC(=O)Nc1c(C)nn(-c2ccccc2)c1C (stereo not drawn) | 5.85% (inactive) |
| CC(CCN1CCC(C(O)(c2ccccc2)c2ccccc2)CC1)Oc1ccc([N+](=O)[O-])cc1Cl (stereo not drawn) | 1.3% (inactive) |
| O=C(NC(=S)Nc1ccc(NC(=O)c2cccs2)cc1)c1ccc([N+](=O)[O-])cc1 | 26.9% (active) |
| COc1ccccc1CCC(=O)NNC(=O)c1ccncc1 | -7.13% (inactive) |
| CC1CN(/C=C/C(=O)C(F)(F)F)CC(C)O1 (stereo not drawn) | 2.43% (inactive) |
| COc1cccc(Cn2cc(COC(=O)Nc3ccc(F)cc3)nn2)c1 | -7.19% (inactive) |
| COCC(=O)N[C@@H]1C[C@@H]2O[C@@H](CO)CC[C@@H]2O[C@@H]1CCc1ccc(-c2ccccc2)cc1 | 2.31% (inactive) |
| CC(C)=CCc1ccc(O)c(=O)cc1C(C)C | 6.87% (inactive) |
| O=C(Nc1ccc(Cl)cc1)c1csc([C@@H]2O[C@H](CO)[C@H](O)[C@H](O)[C@H]2O)n1 | -0.06% (inactive) |
| Nc1cccc(S(=O)(=O)Nc2ccc(SC(F)F)cc2)c1 | -5.85% (inactive) |
| COc1ccc2[nH]c3c(C)c4cc[n+](C)cc4c(C)c3c2c1 | 3.4% (inactive) |

| SMILES | inhibition |
| --- | --- |
| COC(=O)[C@@]12CCCCC3=C1N(CCC3)C(=O)[C@H]2CC(=O)NCc1cccc2ccccc12 | 3.42% (inactive) |
| CCOc1ccc(NC(=O)CSc2nc3ccccc3c(=O)n2Cc2cccs2)cc1 | 0.33% (inactive) |
| O=C(Nc1ccc(Br)cc1)OCCN1C(=O)CCC12CCC(c1ccccc1)CC2 (stereo not drawn) | 2.49% (inactive) |
| Oc1cc2c(cc1O)CN(C(=S)NCCc1ccc(Cl)cc1)CCC2 | 2.67% (inactive) |
| O=C(NCc1cccs1)C1CCN(S(=O)(=O)c2ccccc2[N+](=O)[O-])CC1 | -0.55% (inactive) |
| CCOc1ccc(Cn2c(SCCCCC#N)nc3c2c(=O)n(C)c(=O)n3C)cc1OCC | 25.8% (active) |
| Cc1ccc(N2C(=O)C3N=NN(CC(=O)N4N=C(c5cccc6ccccc56)CC4c4ccccc4)C3C2=O)cc1 (stereo not drawn) | -11.7% (inactive) |
| COc1ccc2[nH]c(=S)cc(C)c2c1 | 23.9% (active) |
| CNC(=S)N/N=C/c1ccc(OCc2ccccc2)c(Br)c1 | -1.33% (inactive) |
| COc1cc(NC(=O)C2CCCN(S(=O)(=O)c3ccc(C(C)(C)C)cc3)C2)cc(OC)c1 (stereo not drawn) | -0.78% (inactive) |
| COc1ccc(NC(=O)/C(N=Nc2cccc(S(=O)(=O)Nc3ccc(SC(F)F)cc3)c2)=C(\C)O)cc1 | 17.2% (active) |
| CCCCC[C@H](C)N1C[C@@H](COCc2ccccc2)Oc2cc(N3CCC[C@@H]3CO)ccc2S1(=O)=O | 2.79% (inactive) |
| CCCCn1c(=S)[nH]c2cc(S(=O)(=O)N3CCCCC3)ccc21 | 8.16% (inactive) |
| CCc1ccc(NC(=O)C(C)OC(=O)/C=C/c2cccc([N+](=O)[O-])c2)cc1 (stereo not drawn) | -4.1% (inactive) |
| CN(C(=O)c1cccc(NC(=O)Cc2cccc([N+](=O)[O-])c2)c1)C1CCCCC1 | -12.1% (inactive) |
| CC(=O)Nc1ccc(S(=O)(=O)Nc2ccc(N3CCCCC3)cc2)cc1 | 22.2% (active) |
| Cc1ccc(-c2csc(NCCc3nc4cc(Cl)c(Cl)cc4n3CCOCCO)n2)cc1 | 1.85% (inactive) |
| CCC(C)[C@@H](C(=O)OC)N(CCc1cn(Cc2ccccc2)nn1)S(=O)(=O)c1ccccc1Br (stereo partly drawn) | -2.68% (inactive) |
| O=C(NC1CCN(Cc2ccccc2)CC1)c1cc(Br)c(Br)[nH]1 | -7.58% (inactive) |
| Nc1ccc2nc3c(=O)[nH]c(=S)[nH]c3nc2c1 | 31.8% (active) |
| Cc1ccc(Cn2cc(CN3[C@@H](CC(C)C)COc4ccc(Cl)cc4S3(=O)=O)nn2)cc1 | 1.1% (inactive) |
| CC(=O)Nc1nc2ncccn2c1-c1ccc(C(F)(F)F)cc1 | 4.66% (inactive) |

| SMILES | inhibition |
| --- | --- |
| COC(=O)CN1C(=O)C(O)=C(C(C)=O)C1c1ccc([N+](=O)[O-])cc1 (stereo not drawn) | -9.46% (inactive) |
| COc1ccc(OC)c(CN2CCN(C(=O)CNC(=O)c3cc(C)cc(C)c3)CC2)c1 | 21.8% (active) |
| CNS(=O)(=O)c1ccc2c(c1)[nH]c(=S)n2C | 18.6% (active) |
| O=S(=O)(c1ccccc1)N1CCC(c2nc3ccccc3o2)CC1 | 6.75% (inactive) |
| O=C1CCCC(O)=C1N=Nc1ccc(S(=O)(=O)N2CCOCC2)cc1 | 32.3% (active) |
| CC(=O)c1cc(-c2ccc3ccccc3c2)c(=O)n2c1CCC2 | -1.29% (inactive) |
| CC(C)(C)c1cnnn1-c1ccc([N+](=O)[O-])cc1 | -4.05% (inactive) |
| CS(=O)(=O)N(CC(=O)Nc1ccc(F)cc1F)c1cccc([N+](=O)[O-])c1 | 5.36% (inactive) |
| Cc1ccc2c(c1)C1CN(C)CCC1N2C(=S)Nc1ccc(Cl)cc1Cl (stereo not drawn) | -1.14% (inactive) |
| CCCC(=O)NC(=S)Nc1ccc(CN2CCOCC2)cc1 | -1.23% (inactive) |
| COc1ccc(-c2cc(-c3nnc(SCC(=O)Nc4cccc5ccccc45)n3N)[nH]n2)cc1 | 1.67% (inactive) |
| COCCOC(=O)c1sc(=S)n(CCOC)c1N | 35.8% (active) |
| COc1cccc2c1C(=O)c1c(O)c3c(c(O)c1C2=O)CC(O)(C(C)=NNC(=O)c1ccc(Cl)c(Cl)c1)CC3OC1CC(N)C(O)C(C)O1 (stereo not drawn) | 62.7% (active) |
| O=S(=O)(c1ccc(Br)cc1)N1CCC(c2nc3ccccc3[nH]2)CC1 | -5.23% (inactive) |
| CC(C)/C=N/NC(=O)c1cc(Br)ccc1O | 19.5% (active) |
| Oc1ccc(N2CCN(C(=S)NCc3ccccc3)CC2)cc1 | 10.2% (inactive) |
| Cc1nc2ccc(C(=O)N3CCN(C(=O)C(C)(C)C)CC3)cc2n1C1CCCC1 | 1.16% (inactive) |
| Cc1nc(-c2ccc(Cl)cc2)sc1C(=O)NN | 17.1% (active) |
| COc1ccc(C2CC=C(C(=O)O)C(c3ccccc3F)N2S(=O)(=O)c2ccc(C)cc2)cc1OC (stereo not drawn) | -2.16% (inactive) |
| COC(=O)C1CN(Cc2ccc(F)cc2)CCS(=O)(=O)N1Cc1ccc(Cl)cc1 (stereo not drawn) | -1.35% (inactive) |
| Cc1ccc(-n2c(SCC(=O)Nc3ccc(S(=O)(=O)Nc4nccs4)cc3)nnc2-c2ccccn2)cc1 | -6.07% (inactive) |
| COc1ccccc1/C=C/C=N/NC(=O)CN1CCN(Cc2ccccc2)CC1 | 17.3% (active) |
